Tau fibril FP = blocks human tau fibril formation measured by polarization; K18 P301L tau heparin fibrillization, Alexa594 FP, 6 h; actives 0.39% (n = 280,000); Potency, µM (doses to about 57.7 µM), actives largely listed as inhibitors; AID 1468; P10636; also: nearly all actives have a fitted effect of over 55% in size
Target sequence (P10636 561-689 P618L limits assumed): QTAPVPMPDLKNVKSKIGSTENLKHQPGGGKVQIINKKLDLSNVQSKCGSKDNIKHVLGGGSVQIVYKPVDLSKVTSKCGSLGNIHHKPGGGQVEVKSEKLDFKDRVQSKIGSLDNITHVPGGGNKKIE
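Compound effects on tau fibrillization are measured by Alexa 594 fluorescence polarization (ex 555, em 632 nm). K18 P301L tau is used at 15 uM with 0.24 uM labeled tracer, and 20 uM heparin induces aggregation over 6 hr at 37 C.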
Tau fluor counter = counter-screen for tau fibril formation inhibitors; tau K18 P301L Alexa594 fluorescence, heparin fibrillization; Potency, µM (titrated, usually from 57.7 µM); actives 0.93% (n = 280,000); also: nearly all actives have a fitted effect of over 55% in size
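Human K18 P301L tau (15 uM unlabeled plus 0.24 uM Alexa 594-labeled, final) in 100 mM sodium acetate pH 7 was mixed with compound and 20 uM heparin and incubated 6 hr at 37 C.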
TR SRC2 fluor cs = Texas Red fluorescence interference in TRb-SRC2 counter-screen. TRb/SRC2 Texas Red total fluorescence interference. actives 0.29% (n = 280,000). AID 1479. Potency, µM (titrated, usually from 106 µM); active = well fitted curve in either direction with a large enough effect; inconclusive = small, poorly fitted or top-dose-only effect
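Human TRb ligand-binding domain at 0.6 uM with 20 nM Texas Red SRC2 peptide in Tris buffer containing 1 uM T3 and 5% DMSO, incubated with compound 5 h at ambient temperature. Total fluorescence (555/632 nm) calculated as parallel + 2 × perpendicular.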
Tau fibril ThT = tau fibrillization inhibition (ThT binding) | P10636 | recombinant tau K18 P301L, heparin-induced fibrillization, ThT fluorescence | Potency, µM (top dose mostly 57.4 µM), most hits filed as inhibitors | actives 2.1% (n = 270,000); also: nearly all actives have a fitted effect of over 55% in size
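ThT emission at 510 nm, taken 1 hr after adding 30 uM dye, quantifies aggregates formed when 20 uM heparin acts on human tau K18 P301L for 6 hr at 37 C.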
TRb SRC2 PPI = inhibitors of human thyroid hormone receptor beta-SRC2 interaction; P10828; AID 1469; Potency, µM (titrated, usually from 106 µM), hits mostly inhibitors; TRbeta-SRC2 peptide binding, fluorescence polarization; receptor liganded with 1 µM T3; actives 0.065% (n = 280,000); also: nearly all actives have a fitted effect of over 50% in size
Target sequence (P10828 whole entry, looked up): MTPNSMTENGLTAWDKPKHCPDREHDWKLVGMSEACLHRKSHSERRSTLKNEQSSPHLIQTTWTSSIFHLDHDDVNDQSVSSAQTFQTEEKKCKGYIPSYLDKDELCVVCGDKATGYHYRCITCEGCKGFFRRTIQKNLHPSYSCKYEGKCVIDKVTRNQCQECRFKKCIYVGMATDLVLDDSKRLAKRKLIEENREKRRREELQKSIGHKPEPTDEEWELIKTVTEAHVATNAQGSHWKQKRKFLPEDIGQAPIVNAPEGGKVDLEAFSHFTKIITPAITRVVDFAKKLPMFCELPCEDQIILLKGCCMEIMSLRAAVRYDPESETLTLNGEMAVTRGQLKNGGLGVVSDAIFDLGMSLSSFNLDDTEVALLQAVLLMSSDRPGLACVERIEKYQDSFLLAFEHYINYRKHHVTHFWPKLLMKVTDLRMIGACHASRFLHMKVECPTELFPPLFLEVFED
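Human TRb ligand-binding domain (0.6 uM) is mixed with 20 nM Texas Red SRC2 peptide and 1 uM T3; after compound addition and 5 hr at ambient temperature, polarization is measured and normalized to unbound and bound controls.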
Of the large screens only hits and unclear results are named; the others gave an inactive call; [ ] = remark or other dose. Shown are actives, neighbours in structure and some others; about 3% of the full set was active somewhere. Unless noted, calls follow the shape of the dose curve; as a rule, active = well fitted curve in the direction sought with a large enough effect; inconclusive = small, poorly fitted or top-dose-only effect, or another doubt; inactive = no such curve, though single readings can be large; an effect the other way counts as inactive or inconclusive.

CC(C)(C)c1ccc(OCc2ccc(C(=O)N/N=C/c3ccc([N+](=O)[O-])cc3)o2)cc1	Tau fluor counter 8.9µM[quencher], Tau fibril ThT inconclusive
COc1ccc(Nc2cc(C)c3cc(NC(=O)Cc4ccc(Cl)cc4)ccc3n2)cc1	Tau fluor counter 5µM[quencher], Tau fibril ThT 11µM
Cc1ccc(NC2=C(Cl)C(=O)c3ccccc3C2=O)cc1	Tau fibril FP inconclusive, Tau fluor counter inconclusive, Tau fibril ThT 2.24µM
Cc1ccc(Cl)cc1Cl	none (no result: Tau fibril FP, Tau fluor counter, Tau fibril ThT)
CCOc1ccccc1NC(=O)C1CCN(S(=O)(=O)c2ccccc2)CC1	none
Cc1ccccc1Nc1c(-c2ccccc2O)nc2sccn12	Tau fibril FP inconclusive, Tau fluor counter 12.6µM[quencher]
COc1cccc(NC(=O)c2ccc(NC(=O)C(C)(C)C)cc2)c1	none
CO[C@@H]1/C=C\CC(=O)N[C@@H](C)C(=O)OC[C@H](NS(=O)(=O)c2ccc(C)cc2)[C@H](C)/C=C\CC(=O)OC[C@H]1C	none
COc1ccc(-c2nc(SCC(=O)Nc3nccs3)c(-c3ccc(Cl)cc3)[nH]2)cc1	none
COC(=O)C1=C(C)OC(N)=C(C#N)C1c1ccccc1F (stereo unspecified)	none
CCCC(=O)OCCNc1cc(SCCC(=O)OC)c2nonc2c1[N+](=O)[O-]	none
CCOc1cc(/C=N/NC(=O)c2cc(C)[nH]n2)ccc1OC(=O)c1ccc([N+](=O)[O-])cc1	Tau fluor counter inconclusive, Tau fibril ThT inconclusive
Cc1ccccc1OCCSc1nc2ccc(NC(=O)c3cccc(F)c3)cc2s1	Tau fibril FP 14µM, Tau fluor counter inconclusive, Tau fibril ThT inconclusive
CNC(=O)c1c(N)sc2c1CCCCC2	Tau fibril FP inconclusive, Tau fibril ThT 18µM
COCCn1c(C)cc(O)c(C(c2ccc(OC)cc2)N2CCN(c3ccccc3)CC2)c1=O (stereo unspecified)	Tau fibril ThT inconclusive
COc1ccc(/C=N/Nc2nc3ccccc3s2)cc1O	Tau fluor counter 13µM[quencher], Tau fibril ThT 13µM
COc1ccc(NC(=O)Cn2c(=O)n(Cc3nc(-c4ccccc4)no3)c(=O)c3ccccc32)cc1Cl	Tau fibril FP inconclusive, Tau fibril ThT inconclusive
COC(=O)C1=CC(C(=O)c2cccs2)=NN(c2ccc(OC)cc2)C1C(=O)OC (stereo unspecified)	Tau fluor counter inconclusive, Tau fibril ThT 14.1µM
O=C(Nc1nnc(S(=O)(=O)N2CCCc3ccccc32)s1)c1ccc(Cl)cc1	Tau fibril ThT inconclusive
COC(=O)c1ccc(C(NC(=O)OCc2ccccc2)/C(F)=C/[C@@H](C)C(=O)NCCc2c[nH]c3ccc(OC)cc23)cc1 (stereo partly specified)	Tau fibril FP inconclusive, Tau fluor counter inconclusive
CCOc1ccc(CCNC(=O)c2nc(-c3cccc(F)c3)n3c2CCCCC3)cc1OCC	TR SRC2 fluor cs 63.1µM[quencher]
COc1ccc(-c2ccc3c(N)c(C(=O)NC(C)C)sc3n2)cc1OC	Tau fibril FP inconclusive, Tau fluor counter 18µM[quencher], Tau fibril ThT 10µM
O=C1/C(=C\c2cccs2)Sc2ccc3ccccc3c21	Tau fibril ThT 1µM
CCc1ccc(S(=O)(=O)/N=C2/C=C(Sc3ncn[nH]3)C(=O)c3ccccc32)cc1	Tau fibril FP 11µM, Tau fluor counter inconclusive, Tau fibril ThT 4µM, TRb SRC2 PPI 20µM
Oc1ccc(/C=C/c2ccc3ccccc3n2)cc1	Tau fluor counter inconclusive, Tau fibril ThT inconclusive
COc1ccc2c(c1)O[C@H](c1ccc3c(c1)OCO3)[C@@H](OC(=O)NCCc1ccc(OC)c(OC)c1)C2=O	none
COc1cccc(NC(=O)Nc2ccc(Cc3ccncc3)cc2)c1	Tau fibril FP inconclusive, Tau fluor counter 16µM[quencher]
CN(C)c1ccc(-c2c(C3C4C=CCCC4(C)C(=O)N3Cc3ccccc3)ccc3ccccc23)cc1 (stereo unspecified)	none (no result: Tau fibril FP, Tau fluor counter, Tau fibril ThT)
Cc1ccc(Cl)cc1Nc1nc(-c2sc(NC(=O)c3ccco3)nc2C)cs1	Tau fluor counter inconclusive, Tau fibril ThT inconclusive
NC(=O)c1c(N)sc2c1CCCCC2	Tau fibril FP inconclusive, Tau fibril ThT inconclusive
COc1cccc(NC(=O)Nc2ccc(C(C)(C)C)cc2)c1	Tau fibril FP inconclusive, Tau fluor counter 28µM[quencher]
CCOC(=O)C1=C(CC)OC(N)=C(C#N)C1c1ccc(OC)cc1OC (stereo unspecified)	none
COc1ccc(-c2csc(Nc3ccc(S(=O)(=O)Nc4cc(OC)nc(OC)n4)cc3)n2)cc1	Tau fluor counter 11µM[quencher], Tau fibril ThT 16µM
Cc1ccc(CCNC(=O)c2ccc3[nH]c(C)c(C)c3c2)cc1	Tau fluor counter inconclusive, Tau fibril ThT inconclusive
COc1ccccc1CCNC(=O)C(=O)NCC(c1cccs1)S(=O)(=O)c1ccccc1 (stereo unspecified)	none
N#CC1(C#N)C2=C(CCCC2)NC(c2ccccc2)C1(C#N)C#N (stereo unspecified)	Tau fibril FP inconclusive, Tau fluor counter inconclusive, Tau fibril ThT 25.1µM
CCCNC(=S)Nc1cccc(C(F)(F)F)c1	none
COC(=O)[C@@H](N)CS	Tau fibril FP inconclusive, Tau fibril ThT 14.1µM
OCCN1CCN(C(=S)c2ccc(Cl)c(Cl)c2)CC1	Tau fibril FP inconclusive, Tau fibril ThT 7.94µM
COc1cccc(-c2ccc3c(N)c(C(=O)c4ccc(Br)cc4)sc3n2)c1	Tau fibril FP inconclusive, Tau fluor counter 2.5µM[quencher], Tau fibril ThT 4.5µM
Nc1ncc([N+](=O)[O-])c(Oc2ccccc2F)n1	Tau fibril ThT inconclusive
Cn1cccc1-c1nc2ccc(NC(=O)c3cccs3)cc2[nH]1	Tau fluor counter inconclusive, Tau fibril ThT 11µM
CCN(CC)c1ccc(C(=O)Nc2ccc3nc(N(CC)CC)cc(C)c3c2)cc1	Tau fluor counter 14µM[quencher], Tau fibril ThT 3.5µM
O=C(Nc1cccc(Cl)c1)Nc1ccccc1OCc1cc(=O)n2ccccc2n1	Tau fibril FP inconclusive
Cc1oc(-c2ccc(Cl)cc2)nc1CSc1nnc(C)n2c1cc1sccc12	none
Cc1cccc(NC(=O)c2ccc(CNS(=O)(=O)c3ccc4c(c3)C(C)(C)C(=O)N4C)cc2)c1	none
CC[C@](C)(CN(C)C)OC(=O)c1ccccc1	none (no result: Tau fibril FP, Tau fluor counter, Tau fibril ThT)
C/C(CC1CC(COCC(C)C)OC1=O)=N\Nc1nc(-c2ccccc2)cs1 (stereo unspecified)	Tau fluor counter inconclusive, Tau fibril ThT 18µM
CCOc1ccc(C(=O)Nc2c(C)nc(Nc3ccccc3)nc2Nc2ccccc2)cc1OCC	Tau fluor counter inconclusive, Tau fibril ThT inconclusive
COc1ccc(NC(=O)c2ccc(-c3ccccc3C(F)(F)F)o2)cc1	Tau fluor counter 25.1µM[quencher], Tau fibril ThT 25.1µM
